Test systems include BT-549 breast; MDA-MB-435 melanoma; SW-620 colon; MCF7 breast; HCT-116 colon; HCC-2998 colon; KM12 colon.
Common to all, as to assay: NCI-60 one-dose screen, 48 h (100 = growth as untreated, 0 = no growth, -100 = all killed)
Common to all, as to conditions: 10 µM

This is part of a sample that, as a whole, favours compounds with a hit. Of some 83,000 tested, about 20% had one in any assay.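 Step 1: grow cells in 96-well plates. Step 2: add test compound at a single concentration. Step 3: incubate 48 h. Step 4: record percent growth.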 A number with no mark means an inactive call. Calls of active or inactive are those of the source. The calls were made as follows: active = growth percent below 10; inactive = the rest.

As for `Cc1ccc(N=Nc2c(N)nc(N)[nH]c2=O)cc1C`, the growth in the experiment on BT-549 breast was 98.5%; in the experiment on MDA-MB-435 melanoma, 95.1%; in the experiment with SW-620 colon, 102%; in the experiment with MCF7 breast it was 94.4%; with HCT-116 colon, 96.8%; in the experiment with HCC-2998 colon it was 113%. The growth in the experiment on KM12 colon is 111%.

Take `Nc1c(C(=O)Nc2ccccc2Cl)sc2nc3c(cc12)C(=O)CCC3`: the growth in the experiment with BT-549 breast was 61.2%; with MDA-MB-435 melanoma it was -53.3% (active); in the experiment on SW-620 colon it was 29%; in the experiment on MCF7 breast, 16.1%; in the experiment with HCT-116 colon, 76.5%; in the experiment on HCC-2998 colon, 63.2%. The growth with KM12 colon was 28.5%.

Take `c1ccc([C@H]2CN3CCSC3=N2)cc1`: the growth was 102% in the experiment on BT-549 breast; 101% with MDA-MB-435 melanoma; 98.6% in the experiment with SW-620 colon; 94.4% in the experiment with MCF7 breast; 110% with HCT-116 colon; 119% in the experiment with HCC-2998 colon. Also, the growth in the experiment on KM12 colon is 109%.

`ClCC#CCSc1ncnc2c1ncn2CC#CCCl`: the growth is 27.5% with BT-549 breast; 0.673% (active) in the experiment on MDA-MB-435 melanoma; 2.37% (active) with SW-620 colon; 20.2% in the experiment on MCF7 breast; -49% (active) in the experiment on HCT-116 colon; -24.9% (active) in the experiment with HCC-2998 colon. In addition, the growth in the experiment with KM12 colon was 6.96% (active).

Regarding `Clc1ccc(Nc2ccnc(NCCCNc3ccnc4cc(Cl)ccc34)n2)cc1`, the growth in the experiment with BT-549 breast is 0.946% (active); in the experiment on MDA-MB-435 melanoma, -87.3% (active); with SW-620 colon, -60.9% (active); in the experiment on MCF7 breast, -89.8% (active); in the experiment with HCT-116 colon, -78.3% (active); with HCC-2998 colon, -88.9% (active). Besides, the growth with KM12 colon is -16.2% (active).

As to `Cc1c(Cl)cccc1NC(=O)c1sc2nc3c(cc2c1N)C(=O)CCC3`, the growth was 49.9% in the experiment with BT-549 breast; -43.6% (active) in the experiment on MDA-MB-435 melanoma; 18.3% in the experiment on SW-620 colon; 13.5% with MCF7 breast; 14.3% in the experiment with HCT-116 colon; 25.8% in the experiment with HCC-2998 colon. Besides, the growth with KM12 colon was 11.1%.

In the case of `COc1cc(-c2cc(/C=C3\C(=O)Nc4ccc(Cl)cc43)[nH]n2)cc(OC)c1OC`, the growth in the experiment on BT-549 breast was 27.1%; with MDA-MB-435 melanoma, 10.3%; in the experiment with SW-620 colon it was 27.3%; in the experiment on MCF7 breast, 0.175% (active); with HCT-116 colon it was 4.26% (active); with HCC-2998 colon it was 73.2%. Also, the growth in the experiment with KM12 colon is 7.16% (active).

For `COc1ccc(N=C2C(=Nc3ccc(OC)cc3)N(c3ccc(N(C)C)cc3)C(=S)N2c2ccc(OC)cc2)cc1`, the growth in the experiment with BT-549 breast is 75.1%; in the experiment on MDA-MB-435 melanoma, 86.5%; in the experiment with SW-620 colon, 94.7%; in the experiment on MCF7 breast, 84.9%; with HCT-116 colon it was 81.6%; in the experiment on HCC-2998 colon, 105%. Besides, the growth with KM12 colon is 86.8%.

Consider `COc1ccc(Oc2nc(NC3CCCC3)nc(Sc3ccc(OC)cc3)n2)cc1`, for which the growth with BT-549 breast was 91.9%; in the experiment on MDA-MB-435 melanoma, 89%; with SW-620 colon it was 87.9%; with MCF7 breast, 69.3%; in the experiment on HCT-116 colon, 45.1%; with HCC-2998 colon it was 98.8%. Further, in the experiment on KM12 colon, the growth is 83.9%.

With `COc1cc(-c2cc(-c3cc4c([nH]c5ccccc54)c(-c4cc(OC)c(OC)c(OC)c4)n3)cc(-c3ccccc3)n2)cc(OC)c1OC`, the growth in the experiment with BT-549 breast was 66.6%; in the experiment with MDA-MB-435 melanoma, -1.18% (active); with SW-620 colon, 41.4%; in the experiment on MCF7 breast, 44%; with HCT-116 colon, 57%; in the experiment with HCC-2998 colon, 72.8%. Moreover, the growth with KM12 colon is 60%.

For the compound `O=C1C(=O)c2ccccc2C(O)=C1CCCc1ccc(C2CCCCCC2)cc1`, the growth with BT-549 breast is 58.2%; in the experiment on MDA-MB-435 melanoma, 33.9%; in the experiment on SW-620 colon it was 32.9%; in the experiment with MCF7 breast it was 25.5%; in the experiment on HCT-116 colon it was 24.6%; in the experiment with HCC-2998 colon, 8.94% (active). For the same compound, the growth with KM12 colon is 37.8%.

Consider `COc1ccc(-c2csc(NC(=O)CSc3nc(C)c(-c4ccccc4)n3Nc3ccccc3)n2)cc1`, for which the growth was 63.5% in the experiment with BT-549 breast; 56.1% in the experiment on MDA-MB-435 melanoma; 70.2% in the experiment on SW-620 colon; 41.7% with MCF7 breast; 36.4% with HCT-116 colon; 78.7% in the experiment with HCC-2998 colon. Moreover, in the experiment with KM12 colon, the growth was 41.5%.

As for `COc1ccc(NC2=NC(C)(CO)CS2)cc1` (stereo unspecified), the growth is 98.4% with BT-549 breast; 101% in the experiment on MDA-MB-435 melanoma; 104% in the experiment with SW-620 colon; 88.6% with MCF7 breast; 102% in the experiment on HCT-116 colon; 104% with HCC-2998 colon. Also, in the experiment on KM12 colon, the growth was 104%.

Regarding `COc1cc(Nc2ccnc(NCCCNc3ccnc4cc(Cl)ccc34)n2)cc(OC)c1`, the growth is 19.7% in the experiment with BT-549 breast; -81.9% (active) in the experiment on MDA-MB-435 melanoma; -43.3% (active) in the experiment with SW-620 colon; 3.36% (active) in the experiment with MCF7 breast; -53.6% (active) in the experiment on HCT-116 colon; -65% (active) with HCC-2998 colon. The growth in the experiment on KM12 colon is 47.1%.

Consider `CN1CCC2(CC1)NC(=O)c1c(c3ccc(Cl)c(Cl)c3n1C)C2C#N` (stereo unspecified), for which the growth in the experiment on BT-549 breast was 84.9%; in the experiment with MDA-MB-435 melanoma it was 49.2%; in the experiment on SW-620 colon, 83.9%; with MCF7 breast, 28.5%; with HCT-116 colon, 43%; in the experiment with HCC-2998 colon, -1.84% (active). The growth in the experiment with KM12 colon was 106%.

As to `Cc1ccc(S(=O)(=O)Oc2ccc3c4c(c(=O)oc3c2)CCCCC4)cc1`, the growth in the experiment with BT-549 breast was 47.3%; in the experiment with MDA-MB-435 melanoma, 57%; in the experiment on SW-620 colon, 30.2%; in the experiment with MCF7 breast, 50.5%; in the experiment with HCT-116 colon, 36.7%; in the experiment on HCC-2998 colon it was 51.4%. In addition, the growth in the experiment on KM12 colon is 35.3%.

With `O=C1ON=[N+](c2ccc(Cc3ccc([N+]4=NOC(=O)C4CN4CCOCC4)cc3)cc2)C1CN1CCOCC1` (stereo unspecified), the growth in the experiment on BT-549 breast was 60.7%; in the experiment with MDA-MB-435 melanoma it was 4.71% (active); in the experiment with SW-620 colon it was 67.7%; in the experiment on MCF7 breast it was 45.6%; in the experiment with HCT-116 colon it was 63.7%; with HCC-2998 colon it was 80.5%. For the same compound, the growth with KM12 colon is 54.3%.

`CN1CCCNc2c(c(=O)c2=O)NCCCN(C)CCCNc2c(c(=O)c2=O)NCCCN(C)CCCNc2c(c(=O)c2=O)NCCCN(C)CCCNc2c(c(=O)c2=O)NCCCN(C)CCCNc2c(c(=O)c2=O)NCCCN(C)CCCNc2c(c(=O)c2=O)NCCCN(C)CCCNc2c(c(=O)c2=O)NCCC1`: the growth in the experiment on BT-549 breast is 67.1%; in the experiment on MDA-MB-435 melanoma it was 21.1%; in the experiment on SW-620 colon, 41%; in the experiment on MCF7 breast it was 74.1%; with HCT-116 colon, 59.2%; with HCC-2998 colon, 70.6%. Also, the growth in the experiment with KM12 colon is 34.9%.

For the origin of these results see PubChem BioAssay (NCI).
